# Reference: the supplement of paper PMC8728848
# Only a selection was taken, and the strongest signals are over-represented in it overall.
# Legend:
# Experiment in all cases: glycan array binding signal (z-score within array); higher = stronger binding
# Settings in all cases: glycan notation: IUPAC condensed, linker removed
# [1] = tested on: Neu5Ac(a2-3)Gal(b1-4)GlcNAc
# Summary of the method: (§1)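 From the Consortium for Functional Glycomics database, 3228 arrays were curated, keeping only those whose protein sequence was available. Binding is given as a within-array Z-score averaged across arrays sharing a protein sequence and across linkers. Negative Z-scores can be read as non-binding.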
# [2] = tested on: Neu5Ac(a2-3)Gal6S(b1-4)GlcNAc
# Summary of the method: as §1
# [3] = tested on: Neu5Ac(a2-3)Gal(b1-4)[Fuc(a1-3)]GlcNAc(b1-3)Gal(b1-4)GlcNAc
# Summary of the method: as §1
# [4] = tested on: Neu5Ac(a2-3)[Neu5Ac(a2-6)]GalNAc
# Summary of the method: as §1
# [5] = tested on: Neu5Ac(a2-3)Gal(b1-4)[Fuc(a1-3)]GlcNAc(b1-3)Gal(b1-4)[Fuc(a1-3)]GlcNAc(b1-3)Gal(b1-4)Glc
# Summary of the method: as §1
# [6] = tested on: Neu5Ac(a2-3)Gal(b1-4)[Fuc(a1-3)]GlcNAc6S(b1-3)Gal(b1-4)Glc
# Summary of the method: as §1
# [7] = tested on: Neu5Ac(a2-6)Gal(b1-4)GlcNAc(b1-2)Man(a1-3)[Neu5Ac(a2-6)Gal(b1-4)GlcNAc(b1-2)Man(a1-6)]Man(b1-4)GlcNAc(b1-4)GlcNAc
# Summary of the method: as §1
# [8] = tested on: Neu5Ac(a2-3)Gal(b1-4)[Fuc(a1-3)]GlcNAc(b1-3)Gal(b1-4)[Fuc(a1-3)]GlcNAc(b1-3)Gal(b1-4)[Fuc(a1-3)]GlcNAc
# Summary of the method: as §1
# [9] = tested on: Neu5Ac(a2-3)Gal(b1-4)[Fuc(a1-3)]GlcNAc(b1-3)GalNAc
# Summary of the method: as §1
# [10] = tested on: Neu5Ac(a2-3)[GalNAc(b1-4)]Gal(b1-4)Glc
# Summary of the method: as §1
# [11] = tested on: Neu5Ac(a2-6)Gal(b1-4)GlcNAc(b1-2)Man(a1-3)[GlcNAc(b1-2)Man(b1-4)GlcNAc(b1-2)Man(a1-6)]Man(b1-4)GlcNAc(b1-4)GlcNAc
# Summary of the method: as §1
# [12] = tested on: Neu5Ac(a2-6)Gal(b1-4)GlcNAc(b1-2)Man(a1-3)[Neu5Ac(a2-6)Gal(b1-4)GlcNAc(b1-2)Man(a1-6)]Man(b1-4)GlcNAc(b1-4)[Fuc(a1-6)]GlcNAc
# Summary of the method: as §1
# [13] = tested on: Neu5Ac(a2-3)Gal(b1-4)[Fuc(a1-3)]GlcNAc(b1-6)[Gal(b1-3)]GalNAc
# Summary of the method: as §1
# [14] = tested on: Neu5Ac(a2-3)Gal(b1-4)[Fuc(a1-3)]GlcNAc
# Summary of the method: as §1
# [15] = tested on: Neu5Ac(a2-3)Gal6S(b1-4)[Fuc(a1-3)]GlcNAc6S(b1-3)Gal(b1-4)Glc
# Summary of the method: as §1
# [16] = tested on: Neu5Ac(a2-6)Gal(b1-4)GlcNAc(b1-2)Man(a1-3)[Neu5Gc(a2-6)Gal(b1-4)GlcNAc(b1-2)Man(a1-6)]Man(b1-4)GlcNAc(b1-4)GlcNAc
# Summary of the method: as §1
# [17] = tested on: Neu5Ac(a2-3)GalNAc
# Summary of the method: as §1
substance,measurement,setting,value
Epa22,glycan array binding signal (z-score),[1],0.352
same,glycan array binding signal (z-score),[2],-0.771
LcI (Legionella pneumophila),glycan array binding signal (z-score),[3],0.401
same,glycan array binding signal (z-score),[4],-0.437
"MIC3-MAR5 (Eimeria tenella), B6VCV4",glycan array binding signal (z-score),[5],0.92
same,glycan array binding signal (z-score),[6],2.08
same,glycan array binding signal (z-score),[7],1.71
AgI/II Vhelical-GFP (Streptococcus mutans),glycan array binding signal (z-score),[8],-0.178
"SpGH101 (Streptococcus pneumoniae), Q8DR60",glycan array binding signal (z-score),[9],1.68
same,glycan array binding signal (z-score),[2],-0.178
same,glycan array binding signal (z-score),[10],-0.199
same,glycan array binding signal (z-score),[4],-0.195
same,glycan array binding signal (z-score),[11],0.015
"Wza (Escherichia coli), P0A930",glycan array binding signal (z-score),[9],1.12
same,glycan array binding signal (z-score),[12],-0.578
AgI/IIC123-GFP (Streptococcus mutans),glycan array binding signal (z-score),[13],0.09
"MIC3-MAR1b (Eimeria tenella), B6VCV4",glycan array binding signal (z-score),[14],-0.346
same,glycan array binding signal (z-score),[15],0.282
same,glycan array binding signal (z-score),[7],4.75
same,glycan array binding signal (z-score),[16],0.504
"SiiE (Salmonella typhimurium), A0A0H3NVH0",glycan array binding signal (z-score),[14],0.224
"BambL (Burhholderia ambifaria), Q0B4G1",glycan array binding signal (z-score),[17],-0.313
